# ssDAF-12 act – activators of S. stercoralis DAF-12 nuclear receptor; hit rate 1% among 370,000; AID 652126; activation, % at 6.8 µM; HEK293 ssDAF-12/GRIP1 lit1-tk-luc reporter, luminescence; % of 3 µM dafachronic acid response;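 active means activation above the mean over all tested compounds plus 3 SD, cut at about 0.9% in these data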
# DAX1 StAR inh – blocks DAX1 repression of SF-1 activated StAR promoter | HEK293T StAR-luciferase reporter, SF-1/DAX-1 repression relief | inhibition, % at 6.8 µM | hit rate 1.1% among 370,000 | AID 652010;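 active means inhibition above the mean over all tested compounds plus 3 SD, cut at about 3.6% in these data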;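 further: higher inhibition means more luminescence from relief of DAX-1 repression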
# hcDAF-12 act – activates DAF-12 receptor from parasite H. contortus; HEK293 hcDAF-12 lit1-tk-luc reporter, luminescence; 0% DMSO, 100% Δ7-dafachronic acid; hit rate 1.4% among 370,000; activation, % at 6.8 µM; AID 652067;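 active means activation above the mean of all tested compounds plus 3 SD, cut at about 5.5% in these data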
# hgDAF12 agonist – agonists of H. glycines DAF-12 nuclear receptor | HEK293 GAL4-hgDAF12 UAS-luciferase reporter, agonist luminescence; normalized to butyrate control | activation, % at 6.8 µM | hit rate 1.8% among 370,000;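 active means activation above a cutoff set at the mean of all screened compounds plus 3 SD, cut at about 10% in these data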
# esBAF inh – blocks esBAF chromatin remodeling in mouse ES cells; reporter increase, % at 12.5 µM; Bmi1-luciferase knock-in reporter, 24 h; 100% = twice the neutral-well signal; hit rate 2% among 350,000; in the data active means activation above about 40%; inconclusive means no clear call, values can overlap the other calls;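 further: a rise in the Bmi1 reporter signal indicates esBAF inhibition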
# Wnt bcat act – activates Wnt/beta-catenin signaling in a reporter cell assay; activation, % at 9.35 µM; hit rate 1.2% among 300,000; activator, plate reader; AID 743398; in the data active means activation above about 30%, passing the limit was not always enough; inconclusive means no clear call, values can overlap the other calls
# A number is an active result; i = inactive; ? = inconclusive; nt = no result shown. The list is not random: actives were taken first. Their share in the collection is about 4.2%.
SMILES,ssDAF-12 act,DAX1 StAR inh,hcDAF-12 act,hgDAF12 agonist,esBAF inh,Wnt bcat act
O=C(O)c1ccc(N/N=C/c2ccc(C(F)(F)F)cc2)cc1,i,i,i,i,i,i
C[C@H](CO)N1C[C@H](C)[C@H](CN(C)C)Oc2ccc(NC(=O)NC3CCCCC3)cc2CC1=O,nt,nt,nt,nt,i,nt
O=C(N/N=C/c1ccc(Br)s1)Nc1ccccc1,i,i,i,11.2,51.1,i
CCOc1cc(/C=C2\SC(=S)N(Nc3ccccc3)C2=O)ccc1O,i,i,i,i,i,i
O=C(CCN1C(=O)/C(=C/c2ccccc2F)SC1=S)NCCCn1ccnc1,i,i,6.5,i,i,i
CC1CCCN(C(=S)Nc2ccc(F)cc2)C1 (stereo unspecified),i,i,i,i,nt,i
Cc1ccc(C(=O)C(C)OC(=O)Cc2c[nH]c3ccccc23)cc1 (stereo unspecified),0.9,i,i,i,i,i
COc1ccc(-c2nnc(-c3ccc(F)cc3)o2)cc1,i,i,i,i,i,35.6
Cc1ccc(Nc2nnc(-c3ccccc3N)o2)cc1C,i,i,i,11,nt,37
COc1cccc(/C=N/NC(=O)Cn2ccnc2C)c1,i,i,i,i,nt,i
COc1ccc(-c2c(C#Cc3ccsc3)c3ccccc3n2C)cc1,i,i,i,i,44.7,i
Cc1ccnc(NC(=O)c2ccc([N+](=O)[O-])s2)c1,i,i,i,i,i,42
COc1ccc(-c2cc3c(=O)n(CC(=O)NCc4cccnc4)ncn3n2)cc1,i,3.8,6.1,11,i,i
CCOc1ccc2nc(NC(=O)C3CCN(C(=O)c4ccco4)CC3)sc2c1,i,i,i,i,65,i
O=C(O)CN1C(=O)/C(=C/C=C/c2ccccc2)SC1=S,i,i,i,i,nt,49.0
Cc1noc(C)c1NC(=O)Nc1ccc2c(c1)C(=O)N([C@H](C)CO)C[C@@H](C)[C@@H](CN(C)C(=O)NC1CCCCC1)O2,nt,nt,nt,nt,i,nt
C[C@H]1CN([C@@H](C)CO)C(=O)Cc2cc(NC(=O)Cc3cn(C)c4ccccc34)ccc2O[C@H]1CN(C)Cc1ccc(Cl)c(Cl)c1,nt,nt,nt,nt,i,nt
C[C@@H]1CN([C@@H](C)CO)C(=O)Cc2cc(NC(=O)C3CC3)ccc2O[C@H]1CN(C)CC1CC1,nt,nt,nt,nt,i,nt
CC(=O)c1c(C)[nH]c(C(=O)NCCc2cccc(C)c2)c1C,i,i,i,i,74.9,i
CCOc1cccc(C2C(C(=O)c3ccco3)=C(O)C(=O)N2c2nnc(C)s2)c1 (stereo unspecified),i,i,i,i,i,90
COc1ccc(C2Nc3cccc4cccc(c34)N2)cc1Br,1.1,i,i,i,i,i
COc1cc(OC)cc(C(=O)N=c2sc3ccccc3n2C)c1,i,i,i,11,nt,i
COc1ccc(S(=O)(=O)Nc2cccc3c2O[C@H](CN(C)S(=O)(=O)c2ccc(F)cc2)[C@H](C)CN([C@@H](C)CO)C3=O)cc1,nt,nt,nt,nt,i,nt
COc1cccc(NC(=O)c2ccccc2Oc2ccccc2)c1,i,i,i,i,i,i
COC(=O)[C@H]1[C@H](CO)[C@H]2Cn3c(ccc(-c4ccccc4OC)c3=O)[C@H]2N1C(=O)c1cccnc1,nt,nt,nt,nt,i,nt
SMILES,ssDAF-12 act,DAX1 StAR inh,hcDAF-12 act,hgDAF12 agonist,esBAF inh,Wnt bcat act
CO[C@H]1CN(C)C(=O)c2cc(NC(=O)c3cccc(F)c3)ccc2OC[C@H](C)N(C(C)=O)C[C@@H]1C,nt,nt,nt,nt,i,nt
C[C@@H]1CN([C@@H](C)CO)C(=O)Cc2cc(NS(C)(=O)=O)ccc2O[C@@H]1CN(C)Cc1ccc(-c2ccccc2)cc1,nt,nt,nt,nt,i,nt
Cc1nc(-c2ccc(Cl)cc2)sc1C1(C)CC(c2ccccc2Br)=NO1 (stereo unspecified),i,i,i,i,nt,i
COc1cc2c(cc1OC)-c1cc(Nc3ccccc3)nc(=O)n1CC2,i,i,i,i,nt,45.4
O=[N+]([O-])c1ccc(/C=N\N2CCN(c3ccc(Cl)cc3)CC2)cc1,i,i,i,i,i,nt
Cc1ccc(S(=O)(=O)N(C)CC(=O)Nc2ccc(C)cn2)cc1,i,i,i,i,i,i
C[C@H](CO)N1C[C@H](C)[C@@H](CN(C)C(=O)c2cccc(F)c2)Oc2ncc(C3=CCCCC3)cc2C1=O,nt,nt,nt,nt,i,nt
C(=N\Nc1nc2ccccc2[nH]1)/C1CCCCC1,i,i,i,i,nt,i
Cc1cc(C(=O)CN2C(=O)NC(CC(C)C)C2=O)c(C)n1-c1ccccc1F (stereo unspecified),i,i,i,i,nt,i
COc1cccc(=O)c2c(C)n(CC(=O)c3ccccc3)c(C)c12,1.5,i,i,i,i,i
COc1ccc(S(=O)(=O)Nc2ccc3c(c2)C(=O)N([C@@H](C)CO)C[C@H](C)[C@H](CN(C)C(=O)c2ccccc2)OCCCC[C@H](C)O3)cc1,nt,nt,nt,nt,i,nt

# Screening data as filed in PubChem.
